Source: PubChem BioAssay AID504834 (National Center for Advancing Translational Sciences (NCATS), 2011)
Out of some 320,000 compounds screened, about 22,000 (6.9%) were called active. Where a call stands in place of a potency, no number is given. Roughly 27% stayed inconclusive and do not appear here. For the sample, actives were picked, then their nearest neighbours and some compounds at random. A number with no mark means an inactive call. Calls follow the shape of the dose curve; as a rule, active = well fitted inhibition curve with a large enough effect; inconclusive = small, poorly fitted or top-dose-only effect, or another doubt; inactive = no such curve, though single readings can be large or run the other way.
Potency is read from the fitted curve at half-maximal effect.

Assay: Primary qHTS for delayed death inhibitors of the malarial parasite plastid, 96 hour incubation
Details: P. falciparum luciferase reporter growth; series mostly up to 28.7 µM
Outline: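 Two-generation exposure (96 h) targets delayed-death phenotype. Reporter parasites carrying integrated firefly luciferase, in red cells at 2% hematocrit and 0.05% parasitemia final, kept at 37 C, 5% CO2; luminescence loss indicates inhibition.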
For `CCc1cc2c(=O)n(-c3ccccc3)c(SCC(=O)O)nc2s1`, the Potency was “inactive”. For `CC(C)c1csc(CN2CCC(CO)(Cc3ccccc3)CC2)n1`, the Potency was “inactive”. For `Cc1c(Cl)cccc1NC(=O)CCC(=O)N/N=C/c1ccco1`, the Potency was “inactive”. For `O=C(c1cc(=O)c2ccccc2o1)N1CCN(c2ccccc2)CC1`, the Potency was “inactive”. For `O=C(CNC(=O)OCc1ccccc1)NC1CCCCNC1=O` (configuration not stated), the Potency was “inactive”. For `CC1CN(S(=O)(=O)c2cccc(C(F)(F)F)c2)CN1C(=O)N1CCOCC1` (configuration not stated), the Potency was “inactive”. In the case of `CCOC(=O)c1cc2n(c1C)-c1ccccc1C2=O`, the Potency is reported as 9.28 µM (active). With `Cc1nc2ccc(S(=O)(=O)NCC(=O)NCCN3CCCCC3C)cc2s1` (configuration not stated) the Potency was “inactive”. With `COc1cc(C)cc(CN2CCC(Cc3ccccc3)CC2)c1O` the Potency was 1.17 µM (active). With `CSc1nc(C)nc(C2CC2)c1C#N` the Potency was “inactive”. For `COc1cccc2cc(C(=O)N3CCN(C(=O)c4ccccc4)CC3)c(=O)oc12`, the Potency was “inactive”. For `Cc1ccc(N2C(=O)NC(=O)C(CCc3ccncc3)(Cc3cccc(Cl)c3Cl)C2=O)cc1` (configuration not stated), the Potency was 11.7 µM (active). For `COCCNC(=O)c1ccc2c(c1)ncn2-c1ccc(C)c(Cl)c1`, the Potency was “inactive”. In the case of `CCN(CC)CCOC(=O)c1cc2cc(COC)ccc2o1`, the Potency is reported as “inactive”. In the case of `Cc1occc1C(=O)N1CCCc2ccccc21`, the Potency is reported as 10.4 µM (active). With `CCOC(=O)Cc1cc(=O)[nH]c(/N=C(\N)Nc2ccc(OC)cc2)n1` the Potency was “inactive”. For `COc1ccccc1CNC(=O)CSc1nc(=O)n(Cc2ccncc2)c2c1CCC2`, the Potency was 14.7 µM (active). In the case of `COc1ccc(-c2csc(N3CCN(Cc4ccc5c(c4)OCO5)CC3)n2)cc1`, the Potency is reported as “inactive”. In the case of `CCCCN(CC)CCNC(=O)CCNC(=O)Cn1ccc2ccccc2c1=O`, the Potency is reported as “inactive”. For `COc1ccc(C(=O)NC(=S)Nc2ccc(N3CCCC3)cc2)cc1OC`, the Potency was “inactive”. For `COC(=O)c1c(-c2ccc(C)cc2)csc1N`, the Potency was 13.1 µM (active). In the case of `Cc1cc(/C=N/Nc2ccc([N+](=O)[O-])cn2)c(C)n1-c1cccc(C(=O)O)c1`, the Potency is reported as “inactive”. For `CC(C)C(C(=O)NCc1ccco1)N(CC1CCCO1)C(=O)CNS(=O)(=O)c1ccc(F)cc1` (configuration not stated), the Potency was “inactive”. For `COc1ccc(NC(=O)CN(C)CC(=O)Nc2cccc(C(F)(F)F)c2)cc1`, the Potency was “inactive”. For `COc1ccc(/C=C/C(=O)c2ccc(NS(=O)(=O)c3ccc(C)cc3)cc2)cc1O`, the Potency was 11.7 µM (active). With `O=C(CN1CCN(S(=O)(=O)c2ccc(F)cc2)CC1)NC1CC1` the Potency was “inactive”. With `CC(C)CNc1ncnc2c1cnn2Cc1ccc(Cl)cc1` the Potency was 11.7 µM (active). For `O=C(CSc1nc(-c2ccccc2)cs1)Nc1cccc([N+](=O)[O-])c1`, the Potency was 10.4 µM (active). With `CC(=O)c1c(C)oc2ccc(NS(=O)(=O)c3ccccc3)cc12` the Potency was “inactive”. For `O=C(Nc1ccccc1-c1nc2ccccc2[nH]c1=O)c1cccs1`, the Potency was “inactive”. In the case of `Cc1ccnc(NC(=O)CNC(=O)c2ccccc2)c1`, the Potency is reported as “inactive”. With `CC(=O)Nc1ccc(C(=O)CSc2nc3ccc(C)cc3[nH]2)cc1` the Potency was “inactive”. For `Nc1c(N(CCCO)C(=O)C2CCCC2)c(=O)[nH]c(=O)n1Cc1ccccc1`, the Potency was “inactive”. For `CC(=O)Nc1ccc(-c2csc(NC(=O)Nc3ccccc3)n2)cc1`, the Potency was “inactive”. For `COc1ccc([N+](=O)[O-])cc1NCC(=O)c1ccc(C)cc1`, the Potency was “inactive”. For `Nc1nnnn1/N=C/c1cccc(Br)c1`, the Potency was “inactive”. For `O=C(Nc1cccc(Cl)c1)c1cc(S(=O)(=O)N2CCCCC2)c[nH]1`, the Potency was “inactive”. In the case of `CCOC(=O)Cc1csc(NC(=O)COc2ccc3c(C)cc(=O)oc3c2)n1`, the Potency is reported as “inactive”. With `Cc1cc(C(C)(C)C)n2nc(C)c(-c3ccccc3)c2n1` the Potency was “inactive”. For `COc1ccc(-c2[nH]ncc2CN(Cc2nccn2C)C(C)C)cc1F`, the Potency was “inactive”. For `C/C(=N\OCC(=O)O)c1ccc(Cl)cc1`, the Potency was “inactive”. For `Cn1c(-c2ccc(C(F)(F)F)cc2)cc2onc(-c3ccccc3)c2c1=O`, the Potency was “inactive”. For `COc1cc(C(=S)NC2CCCCC2)ccc1O`, the Potency was 4.15 µM (active). In the case of `N[C@@H](Cc1ccccc1)C(=O)N1CCOCC1`, the Potency is reported as “inactive”. With `CCN(CC)CCN(C(=O)c1cccc([N+](=O)[O-])c1)c1nc2ccc(OC)cc2s1` the Potency was “inactive”. In the case of `COCCNC(=O)c1ccc(Cn2c(SCC(=O)NCC3CCCO3)nc3ccc(Br)cc3c2=O)cc1` (configuration not stated), the Potency is reported as “inactive”. With `COCCN(CCOC)c1nc(N)c2c(N)nc3c(c2c1C#N)CC(=O)N3Cc1ccc(Cl)cc1` the Potency was 2.62 µM (active). In the case of `Cc1nc2ccccc2c(=O)n1-c1ccc(Cl)cc1Cl`, the Potency is reported as “inactive”. With `CCOC(=O)c1nc(C)n(-c2ccc(Cl)cc2Cl)n1` the Potency was “inactive”. With `COc1ccc(-c2cc(-c3ccc(N)cc3)nc(N)c2C#N)cc1OC` the Potency was “inactive”. For `O=C(CSc1ccc(-c2ccccc2)nn1)NCC1CCCO1` (configuration not stated), the Potency was “inactive”. For `O=C(Cc1ccc(Cl)cc1)NCc1nc(-c2ccccc2)no1`, the activity change, negative = inhibition was -24.9% [at 1.15 µM]. With `CC1CCC(NC(=O)CNC(=O)c2ccc3ccccc3c2)CC1` (configuration not stated) the Potency was “inactive”. For `CCCCCC1CC(COc2ccccc2)OC1=O` (configuration not stated), the Potency was “inactive”. With `CCC(C)N(C(=O)CSc1ncnc2c1cnn2-c1ccccc1)C1CCS(=O)(=O)C1` (configuration not stated) the Potency was “inactive”. In the case of `CNS(=O)(=O)c1cccc(C(=O)NCC2CCCCC2)c1`, the Potency is reported as “inactive”. With `CN1C(=O)C2(OCCCO2)c2cc(Cl)ccc21` the Potency was “inactive”. For `COCCCn1c(SCC(=O)Nc2oc(C)c3c(C)n[nH]c(=O)c23)nc2sc3c(c2c1=O)CCC3`, the Potency was “inactive”. For `Cc1occc(=O)c1OCc1c(Cl)cccc1Cl`, the Potency was “inactive”. With `Cc1cccc(NC(=O)c2nnn(-c3cccc(C(F)(F)F)c3)c2N)c1` the Potency was 5.86 µM (active). For `O=C(NCCc1c[nH]c2ccccc12)c1cc2ccccc2oc1=O`, the Potency was “inactive”. For `C#CC(C)(C)NC(=O)CSc1nc2c(c(=O)n(C)c(=O)n2C)n1CCCC`, the Potency was “inactive”. With `CCOC(=O)C1=C(O)/C(=C/c2ccc(OCC(=O)Nc3ccc(C)cc3)cc2)N=C1C` the Potency was “inactive”. With `Cc1ccccc1NC(=O)Cn1c(=O)n(CC2CCCO2)c(=O)c2ccccc21` (configuration not stated) the Potency was 2.33 µM (active). With `O=C(c1ccco1)N1CCN(C(=O)C2CC(c3ccc(F)cc3)=NO2)CC1` (configuration not stated) the Potency was 7.38 µM (active). With `Cc1c(C(C)CCCO)oc(=O)c2c1Oc1c(C)c(C(C)C[C@@H](C)O)oc(=O)c1C2` (some centres not stated) the Potency was “inactive”. For `O=C(NCCCN1CCCCC1)C1CC(=O)N(CCc2ccccc2)C1` (configuration not stated), the Potency was “inactive”.
